Screens as filed in PubChem.
In the library only some 10% were active in any assay of this set; here they are far more common.
Pf growth 48h: P. falciparum growth inhibition at 48 hours (one generation) | P. falciparum luciferase growth in erythrocytes, 48 h | Potency, µM (highest dose often 28.7 µM), without a hit: at the highest dose activity change, negative = inhibition, hits mostly inhibitors | 310,000 tested, 5.9% active; active = well fitted inhibition curve with a large enough effect; inconclusive = small, poorly fitted or top-dose-only effect, or another doubt; inactive = no such curve, though single readings can be large or run the other way; note: % is set by controls: 0 for no effect and ±100 for the full control effect
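Cell-based growth assay: transgenic P. falciparum expressing firefly luciferase, cultured in red cells within RPMI 1640 containing 0.5% w/v Albumax, 24 mM bicarbonate and gentamycin. A drop in luciferase activity indicates inhibition.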
Pf growth 96h: P. falciparum growth inhibition at 96 hour, primary screen for plastid delayed-death inhibitors. Potency, µM (highest dose often 28.7 µM), for inactives: at the top dose activity change, negative = inhibition, actives largely listed as inhibitors. P. falciparum luciferase reporter growth, 96 h. 320,000 tested, 6.9% active; active = well fitted inhibition curve with a large enough effect; inconclusive = small, poorly fitted or top-dose-only effect, or another doubt; inactive = no such curve, though single readings can be large or run the other way; note: % is set by controls: 0 for no effect and ±100 for the full control effect
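Plates of compound plus infected erythrocytes (2% hematocrit, 0.05% parasitemia final) incubate 96 hours, 37 C, 5% CO2. Detection reagent added; reduced luminescence from the parasites' luciferase reporter flags inhibition.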
SARS PLP yeast: blocks SARS-CoV papain-like protease in a yeast assay. S. cerevisiae expressing SARS-CoV PLpro, growth rescue. Potency, µM (top dose mostly 32.9 µM), for the others: top-dose activity, positive = growth rescue, actives largely listed as activators. AID 485353. 330,000 tested, 0.19% active; note: 0% is about no effect; nearly all actives have a fitted effect of over 55% in size
NS1 function inh: inhibitors of influenza NS1 protein function; Potency, µM (doses to about 46.1 µM), inactives show at the highest dose activity, positive = more growth; 270,000 tested, 0.4% active; note: actives are rising curves; nearly all actives have a fitted effect of over 50% in size
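S. cerevisiae expressing influenza A NS1, grown in glucose, washed, then diluted 1:100 into pH 6.0 -URA galactose medium with 23 nl compound. Growth recovery read as OD600; NS1-free strain serves as control.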
An asterisk follows results filed as active; i = inactive; ? = inconclusive; · = no result shown; [ ] = remark or other dose. Unless noted, calls come from the whole dose curve. Potency is the fitted concentration of half-maximal effect.

SMILES	Pf growth 48h	Pf growth 96h	SARS PLP yeast	NS1 function inh
CC1CCN(S(=O)(=O)c2ccc(C(=O)N3CCCC3C(=O)O)cc2)CC1 (stereo unspecified)	-7%	15%	-6%	·
O=C(Cn1cnc2ccccc2c1=O)c1c[nH]c2ccccc12	62%	6.6µM*	-11%	-13%
Cc1ccccc1OCC(=O)Nc1ccccc1-c1ccccc1NC(=O)COc1ccccc1C	8.3µM*	9.3µM*	5%	-17%
CC(C)c1cc(CN2CCN(CCC#N)CC2)cc(C(C)C)c1O	2.3µM*	?	2%	3%
Cc1cccc(C)c1OCc1cc(C(=O)N(Cc2nccn2C)C(C)C)no1	?	-6%	0%	-13%
CCN1CCN(C2=C(NS(=O)(=O)c3ccccc3)C(=O)c3ccccc3C2=O)CC1	5.9µM*	2.9µM*	-2%	8%
CCOC(=O)C1CCN(C2=NC(=O)/C(=C/c3ccc(O)cc3)S2)CC1	5%[0.00184 µM]	8%	-1%	-5%
Cc1c(C(=O)Nc2c(C)n(C)n(-c3ccccc3)c2=O)oc2ccc(Cl)cc12	27%	?	2%	-3%
CCc1cc(=O)oc2cc(C)cc(OCC(=O)N3CCC(C(=O)NC(C)C)(c4ccccc4)CC3)c12	10µM*	10µM*	-6%	6%
CCN1C(=S)SC(=O)C1=C1C=C(C)N(Cc2ccco2)C(C)=C1	-7%	-24%	7%	-39%
Cc1ccc(S(=O)(=O)N(CC(=O)NCCC2=CCCCC2)Cc2ccccc2F)cc1	?	12µM*	-18%	-38%
COc1ccc(NC(=O)C2CCCN(c3nccc(C)n3)C2)cc1 (stereo unspecified)	-12%	10µM*	5%	·
O=C(C[n+]1ccc(-c2ccccc2)cc1)Nc1ccc([N+](=O)[O-])cc1	?	50%	4%	2%
O=C(c1ccccc1)N1CCCc2ccccc21	9%	-15%	1%	-12%
COC(=O)Cn1cnc2c(nnn2-c2cccc(OC)c2)c1=O	25%	26%	0%	-2%
COc1cc(C(CC(=O)Nc2cc(C)ccn2)N2Cc3ccccc3C2=O)cc(OC)c1OC (stereo unspecified)	-4%	-7%	1%	3%
O=C(CN(c1ccccc1)S(=O)(=O)c1ccc(F)cc1)NC1CCCCCC1	4%	2.3µM*	0%	1%
CCN(c1ccccc1)S(=O)(=O)c1ccc(C(=O)Nc2nnc(-c3ccco3)o2)cc1	?	?	2%	·
CCN(c1cc(C)cc(C)c1)S(=O)(=O)c1nnc(NC(=O)C(C)C)s1	?	?	0%	6%
Cc1cc(C(=O)N[C@H](c2ccccc2)[C@@]2(C)C[C@@H]2[C@@H](C)C(=O)Nc2ccc3ccccc3c2)n(C)n1	2.6µM*	3.7µM*	-5%	7%
CCCn1c(SCC(=O)N2c3ccccc3CCc3ccccc32)nc2c1c(=O)n(C)c(=O)n2C	15µM*	i	-1%	1%
O=C(COC(=O)C1CCCCC1)Nc1cccc(F)c1	·	·	-14%	·
C[C@H]1[C@H](OC(=O)CCC(=O)NCc2ccc(C(=O)O)cc2)O[C@@H]2O[C@@]3(C)CC[C@H]4[C@H](C)CC[C@@H]1C24OO3	0.019µM*	0.0033µM*	-6%	-95%
Cc1cccc(-n2c(SCC(=O)Nc3ncc(Cl)cc3Cl)nc3ccccc32)c1	?	4.7µM*	-29%	7%
CC(C)Oc1ccc(S(=O)(=O)N2CCOCC2)cc1NC(=O)C(C)Oc1ccc(F)cc1 (stereo unspecified)	13µM*	?	-2%	·
SMILES	Pf growth 48h	Pf growth 96h	SARS PLP yeast	NS1 function inh
COc1cccc(CC(NC(C)=O)C(=O)NC2CCN(c3c(Cc4ccccc4)c(C)nc4ncnn34)CC2)c1 (stereo unspecified)	3.7µM*	10µM*	23%	2%
Cc1ccc(NC(=O)CC2SC(=O)N(c3ccccc3)C2=O)cc1 (stereo unspecified)	-8%	-20%	-40%	8%
CC1=NN(C(=O)c2ccccc2C)C(O)(c2ccc(Cl)cc2)C1 (stereo unspecified)	-24%	10µM*	-4%	-8%
COC(=O)c1ccc(NC(=O)CSc2nnc(-c3cccnc3)o2)cc1	43%	0%	-6%	·
CC(=O)O[C@H]1CC[C@@]2(C)[C@@H](CC[C@H]3[C@H]2CC(=O)[C@@]2(C)[C@@H]3C[C@H]3CC(C)=CC(=O)[C@H]32)C1	·	·	·	-13%
CC(=O)Nc1ccc(S(=O)(=O)NC2C3(C)CCC(C3)C2(C)C)cc1 (stereo unspecified)	-27%	10%	2%	11%
CCC1=NN(C(=O)c2ccc(Cl)cc2)C(O)(c2ccccc2)C1 (stereo unspecified)	?	3.3µM*	1%	-15%
COc1ccc(NC(=O)c2ccc(NCCCN3CCOCC3)c([N+](=O)[O-])c2)cc1	?	-3%	4%	1%
CC1CC(C)CN(C(=O)CSC2=Nc3ccccc3C3=NC(Cc4c[nH]c5ccccc45)C(=O)N23)C1 (stereo unspecified)	·	5.2µM*	-1%	24%
Brc1cccc(OCCCCn2cncn2)c1	15%	5%	-5%	-17%
O=C(CC(=O)NC1CCCCC1)N/N=C/c1ccc(Cl)cc1	0%	4.7µM*	4%	2%
CC[C@@H](c1ccc2cc(O)ccc2c1)C(C)(C)C(=O)O	·	·	·	-7%
CCC(C(=O)OCc1csc(CC(=O)Nc2ccccc2C)n1)c1ccccc1 (stereo unspecified)	12µM*	?	-1%	·
COc1cccc(-c2nnc3n2N=C(c2cc(OC)ccc2OC)CS3)c1	?	?	3%	6%
CC(=O)c1ccc(OCC(O)CN2CCN(S(=O)(=O)c3c(C)c(C)cc(C)c3C)CC2)cc1 (stereo unspecified)	?	-23%	1%	0%
CCOC(=O)[C@H]1[C@H]2COc3ccc(OC)cc3[C@@H]2N2C(=O)CN(Cc3ccc(OC)cc3)C(=O)[C@@]12C	6.6µM*	?	?	·
Nc1cc[n+](CC(=O)c2ccc3c(c2)OCCO3)cc1	4.7µM*	?	13%	14%
CCOC(=O)C1CCCN(C(=O)c2ccc(S(=O)(=O)Nc3ccccc3OC)cc2)C1 (stereo unspecified)	12µM*	?	1%	·
COC(=O)c1ccc(Cn2nc(-c3cc(C)ccc3C)ccc2=O)cc1	13%	32%	-3%	-1%
Cc1c(C#N)c2ccccc2n1CC(=O)N1CCCc2ccccc21	3.3µM*	36%	2%	-3%
Cn1nc(C(F)(F)F)c2cc(C(=O)Nc3ccc(F)cc3)sc21	?	?	-2%	-6%
CCOc1ccc(OCCC(=O)OCC(=O)Nc2ccc(Cl)cn2)cc1	-1%	30%	-2%	·
O=C(N/N=C/c1cc(Cl)cc([N+](=O)[O-])c1O)c1ccccc1NS(=O)(=O)c1cccs1	62%	86%	4%	3%
Cc1sc2ncnc(N3CCCCC3C)c2c1C (stereo unspecified)	8%	-11%	-2%	-51%
